FMDV antiviral = foot and mouth disease virus antiviral activity | FMDV antiviral cell-based qHTS | Potency, µM (top dose mostly 57.9 µM), for the others: at the top dose activity change, negative = inhibition, usual class: inhibitors | actives 1.2% (n = 410,000); calls by dose curve; tested in HEK293T cells; note: read-out not given here; potency is the fitted concentration of half-maximal effect; nearly all actives have a fitted effect of over 45% in size
HCMV inh = inhibitors of human cytomegalovirus; HFF cells, HCMV-luciferase reporter, 72 h; active compounds read low; activity change, negative = inhibition, % at 57.5 µM; actives 4.5% (n = 410,000); AID 1259415; in the data active = activity change below about -60%; inconclusive = no clear call, values can overlap the other calls; inactive = above about -39%
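Inhibition of viral replication was scored as loss of reporter luminescence in HFFs infected with HCMV-luciferase (MOI 1 PFU/cell) for 72 h; compounds tested at 2 doses, normalized to buffer and Salinomycin controls.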
AmpC inh no detg = inhibitors of E. coli AmpC beta-lactamase without detergent; AmpC nitrocefin hydrolysis, absorbance 480 nm, 0.0001% Triton; AID 485341; Potency, µM (titrated, usually from 57.1 µM), for inactives: top-dose activity change, negative = inhibition, most hits filed as inhibitors; actives 0.52% (n = 330,000); P00811;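 note: potency is the fitted concentration of half-maximal effect; plate controls were no compound for no effect and no enzyme for full effect; nearly all actives have a fitted effect of over 20% in size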
Target sequence (P00811 whole entry, looked up): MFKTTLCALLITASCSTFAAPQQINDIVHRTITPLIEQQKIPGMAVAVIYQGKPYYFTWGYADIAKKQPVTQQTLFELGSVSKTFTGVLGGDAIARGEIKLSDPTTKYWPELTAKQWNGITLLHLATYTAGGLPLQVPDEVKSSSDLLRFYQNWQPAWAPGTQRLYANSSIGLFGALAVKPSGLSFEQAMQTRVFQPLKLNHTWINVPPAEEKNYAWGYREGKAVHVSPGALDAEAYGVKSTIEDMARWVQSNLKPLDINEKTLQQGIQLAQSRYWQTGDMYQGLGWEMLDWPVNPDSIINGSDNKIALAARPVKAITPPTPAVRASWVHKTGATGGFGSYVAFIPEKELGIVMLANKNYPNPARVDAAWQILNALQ
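AmpC (5.3 nM in the dispensed reagent) in 20 mM phosphate pH 7.0 with 0.01% (detergent screen) or 0.0001% Triton X-100 was preincubated with compounds for 15 min at room temperature. Nitrocefin was then added from an 800 uM solution, and hydrolysis was followed at 480 nm.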
AmpC inh detg = blocks E. coli AmpC beta-lactamase in detergent assay | P00811 | AmpC hydrolysis of nitrocefin, absorbance 480 nm, 0.01% Triton | Potency, µM (highest dose often 114 µM), for the others: at the top dose activity change, negative = inhibition, usual class: inhibitors | actives 0.041% (n = 370,000);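 note: potency is the fitted concentration of half-maximal effect; 0% = no-compound wells and -100% = no-enzyme wells; nearly all actives have a fitted effect of over 25% in size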
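AmpC (5.3 nM in the dispensed reagent) in 20 mM phosphate pH 7.0 with 0.01% (detergent screen) or 0.0001% Triton X-100 was preincubated with compounds for 15 min at room temperature. Nitrocefin was then added from an 800 uM solution, and hydrolysis was followed at 480 nm.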
HCV inh = HCV inhibition | Huh7.5.1 HCVcc-Cre infection, luciferase reporter, 44 h | actives 3.4% (n = 340,000) | AID 651820 | Potency, µM (doses to about 41.8 µM), inactives show top-dose activity change, negative = inhibition, most hits filed as inhibitors; note: potency is the fitted concentration of half-maximal effect
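After 44 h co-culture of compound, cells and HCVcc-Cre (~0.5 moi), substrate is added for 15 min at room temperature and luciferase measured over 15 sec. Cells were seeded at 1,000/well and pre-cultured 4 h.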
The depositor's hits bear a star; ? = inconclusive; nt = no result shown. Only some compounds are listed: those with a hit (about 7.3% of all), similar ones and a draw of the others. Unless noted, calls come from the whole dose curve; as a rule, active = well fitted curve in the direction sought with a large enough effect; inconclusive = small, poorly fitted or top-dose-only effect, or another doubt; inactive = no such curve, though single readings can be large; an effect the other way counts as inactive or inconclusive. Unless noted, % is set by controls: 0 for no effect and ±100 for the full control effect.

SMILES | FMDV antiviral | HCMV inh | AmpC inh no detg | AmpC inh detg | HCV inh
Cc1c(C(=O)Nc2ccc(S(=O)(=O)N(C)C3CCN(C)CC3)cc2)oc2c(Cl)cccc12 | -29% | -35 | 178% | ? | 2µM*
CCCn1c(C)cc(/C=C(\C#N)C(=O)O)c1C | -11% | 90 | -5% | -3% | 9%
CCC1CN(C(=O)Nc2cc(Cl)ccc2C(=O)OC)c2ccccc2S1 (stereo unspecified) | -20% | 17 | nt | -10% | nt
COc1ccc(N2CCN(c3ncnc4c3[nH]c3ccccc34)CC2)cc1 | 4µM* | -92* | nt | -7% | 5.6µM*
CN(C)C(=O)CCCCCCCCC(=O)N(C)C | 11% | 25 | -11% | -1% | 15%
Brc1ccc(-c2nc(N3CCN(c4ccccc4)CC3)c3ccccc3n2)cc1 | 0% | ? | nt | -1% | nt
Cc1ccc(NC2c3ncccc3C(=O)N2Cc2cccs2)cc1C (stereo unspecified) | -11% | -32 | 38% | -6% | -11%
C/C(=N\NC(=O)C12CCC(C)(C(=O)O1)C2(C)C)c1ccccc1O (stereo unspecified) | 4% | -103* | 5% | -5% | ?
O=C1[C@@H]2Cc3c([nH]c4ccccc34)C(c3ccccc3)N2C(=O)CN1C1CCN(Cc2ccccc2)CC1 (stereo partly specified) | -2% | -76* | 124% | 1% | -19%
CCOC(=O)C(c1ccccc1)C(Nc1cc(C(F)(F)F)cc(C(F)(F)F)c1)c1ccccn1 (stereo unspecified) | -12% | -8 | -3% | -8% | 2%
COc1ccc(-n2c(-c3ccccc3F)nc3c(cnn3-c3ccc(C)cc3)c2=O)cc1 | -25% | 10 | nt | -1% | nt
Cc1cc(-n2c(C)cc(C(=O)COc3ccc(F)c(F)c3)c2C)no1 | 44% | nt | -16% | -4% | 10µM*
Cc1onc(-c2ccccc2)c1C(=O)NC(=S)NNC(=O)c1cc(-c2ccc(F)cc2)n[nH]1 | 26% | 20 | 2µM* | 2% | -23%
S=C(Nc1ccccc1)N1CCCCC1 | 25% | -4 | 0% | -1% | -9%
CC(C)(C)NC(=O)CN(C(=O)C1CSC(=O)C1)c1ccccc1F (stereo unspecified) | -13% | 2 | -33% | -1% | -3%
CCOc1c(Cl)cc(C(=O)NCCN2CCCCC2)cc1Cl | -8% | 9 | 1% | ? | 10µM*
CCOC(=O)Cn1c2c(c(=N)c3c1CCC3)CCC2 | 0% | 2 | -2% | ? | -15%
COc1ccc(C2CC(c3ccccc3)=NN2C(=O)COC(=O)c2nc3nc(C)cc(C)n3n2)cc1 (stereo unspecified) | 4% | 13 | 254% | -10% | 10µM*
CC(C)(C)c1cc(C(=O)/C=C/c2ccc(C(=O)O)cc2)cc(C(C)(C)C)c1 | 25µM* | nt | nt | nt | nt
CCOc1ccc(/C=C/c2c([N+](=O)[O-])c(=O)n(C)c(=O)n2C)cc1 | -29% | -75* | 4% | -2% | 10%
COc1cc(CNc2ccc3[nH]c(=O)[nH]c3c2)ccc1OCc1ccccc1F | -15% | ? | -12% | 1% | ?
O=C1CCCc2cc(S(=O)(=O)N3CCCC(C(=O)Nc4ccc(F)c(Cl)c4)C3)ccc2N1 (stereo unspecified) | 32µM* | -40 | nt | 0% | nt
CN(C)CCCNC(=O)C(=O)NCC(c1cccs1)S(=O)(=O)c1ccc(F)cc1 (stereo unspecified) | 1% | -35 | -19% | ? | -1%
O=C(Nc1ccccc1)N1c2ccccc2SC1c1ccco1 (stereo unspecified) | nt | 0 | nt | nt | nt
Cc1ccc(CNc2nc(NCc3ccccc3)nc3ccsc23)c(C)c1 | ? | -63* | nt | nt | nt
CC(C)=CCOc1ccc2c(C)c(CC(=O)N3C[C@H]4C[C@@H](C3)c3cccc(=O)n3C4)c(=O)oc2c1C | -8% | -9 | 298% | ? | -12%
CN1CCC(N(C)S(=O)(=O)c2ccc(NC(=O)c3ccc(S(=O)(=O)N(C)C)cc3)cc2)CC1 | -14% | -24 | 24% | nt | ?
Cc1onc(-c2ccccc2)c1C(=O)N/N=C/C(Br)=C/c1ccccc1 | -9% | -70* | -16% | -14% | ?
CCCCCCC[N+](CC)(CC)CCCCc1ccc(Cl)cc1 | 18µM* | -101* | 79% | -10% | ?
